Data taken from PubChem BioAssay (NCATS).
Records with an inconclusive call do not appear. More than one record can exist for a structure, and the calls need not agree. Active and inactive are the calls of the source. Unless noted, calls follow the shape of the dose curve; as a rule, active = well fitted curve in the direction sought with a large enough effect; inconclusive = small, poorly fitted or top-dose-only effect, or another doubt; inactive = no such curve, though single readings can be large; an effect the other way counts as inactive or inconclusive.

Legend:
[1] = biological target: Ubiquitin carboxyl-terminal hydrolase 2 (Homo sapiens) (UniProt O75604); assay: qHTS Validation Assay for Inhibitors of Ubiquitin-specific Protease USP2a Using CHOP2 as the Reporter (AID 463106)
How it was run: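 Fluorescence read-out at Ex 485nm/Em 531nm after 60min RT, following addition of 25nM Ub-CHOP2 plus 25nM reporter substrate to USP2 core (10nM) pretreated 30min with compound. Data normalized to NEM full inhibition; concentration-response curves fitted.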

[2] = biological target: DNA polymerase III PolC-type (Bacillus subtilis (strain 168)) (UniProt P13267); assay: qHTS Validation Assay for the Inhibitors of DNA Replication in Gram-Positive Bacteria (AID 485295);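 also: reconstituted holoenzyme with PolC plus beta clamp SSB and primase; PicoGreen fluorescence of double-stranded DNA made on primed circular M13 template; series mostly up to about 57 µM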
DNA polymerase III PolC-type (Bacillus subtilis (strain 168)), sequence (P13267 whole entry, looked up): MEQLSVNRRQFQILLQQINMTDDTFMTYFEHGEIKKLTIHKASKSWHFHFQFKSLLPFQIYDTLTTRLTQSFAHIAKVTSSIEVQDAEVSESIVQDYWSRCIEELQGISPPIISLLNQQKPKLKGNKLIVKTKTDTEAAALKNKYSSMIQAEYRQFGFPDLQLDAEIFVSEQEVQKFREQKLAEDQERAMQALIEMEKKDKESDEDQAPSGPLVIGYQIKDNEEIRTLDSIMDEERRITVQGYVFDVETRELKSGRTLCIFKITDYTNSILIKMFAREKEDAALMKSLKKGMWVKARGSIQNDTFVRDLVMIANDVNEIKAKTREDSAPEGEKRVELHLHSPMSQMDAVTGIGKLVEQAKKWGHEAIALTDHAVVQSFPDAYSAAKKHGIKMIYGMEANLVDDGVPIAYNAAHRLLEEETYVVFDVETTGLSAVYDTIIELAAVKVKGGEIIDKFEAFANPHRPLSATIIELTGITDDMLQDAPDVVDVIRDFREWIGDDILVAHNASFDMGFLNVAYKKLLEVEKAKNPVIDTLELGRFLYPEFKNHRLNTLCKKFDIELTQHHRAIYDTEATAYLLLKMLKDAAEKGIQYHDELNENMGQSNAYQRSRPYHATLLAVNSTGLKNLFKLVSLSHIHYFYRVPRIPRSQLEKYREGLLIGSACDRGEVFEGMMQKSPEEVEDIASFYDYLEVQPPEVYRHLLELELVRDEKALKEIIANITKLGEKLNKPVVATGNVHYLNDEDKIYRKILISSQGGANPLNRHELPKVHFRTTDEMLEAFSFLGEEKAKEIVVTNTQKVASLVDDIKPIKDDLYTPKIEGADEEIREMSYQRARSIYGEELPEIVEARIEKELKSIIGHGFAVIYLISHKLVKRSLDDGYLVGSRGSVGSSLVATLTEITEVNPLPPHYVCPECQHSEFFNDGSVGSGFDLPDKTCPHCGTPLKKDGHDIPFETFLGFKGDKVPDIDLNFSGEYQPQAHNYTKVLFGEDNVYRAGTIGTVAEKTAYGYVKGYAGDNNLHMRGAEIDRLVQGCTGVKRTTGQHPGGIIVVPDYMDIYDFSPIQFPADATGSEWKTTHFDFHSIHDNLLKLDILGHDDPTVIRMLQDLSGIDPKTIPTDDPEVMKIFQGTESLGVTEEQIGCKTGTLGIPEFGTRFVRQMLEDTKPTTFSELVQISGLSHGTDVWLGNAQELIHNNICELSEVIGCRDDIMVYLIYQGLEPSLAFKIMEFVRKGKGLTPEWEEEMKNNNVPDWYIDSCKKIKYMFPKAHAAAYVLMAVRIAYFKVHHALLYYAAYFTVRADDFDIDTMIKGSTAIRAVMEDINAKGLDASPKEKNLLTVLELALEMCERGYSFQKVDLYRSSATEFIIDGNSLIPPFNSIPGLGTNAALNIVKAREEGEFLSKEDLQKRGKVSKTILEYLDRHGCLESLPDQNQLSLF
How it was run: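 Inhibition of DNA synthesis by the reconstituted PolC holoenzyme, monitored through PicoGreen staining of dsDNA formed from ssM13Gori, dNTPs and NTPs, with compound preincubation and room-temperature reaction.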

[3] = biological target: Tumor susceptibility gene 101 protein (Homo sapiens) (UniProt Q99816); assay: qHTS Validation Assay for Iinhibitors of HIV-1 Budding by Blocking the Interaction of PTAP/TSG101 (AID 485342; calls by dose curve)
How it was run: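 Compound wells held the Tsg101 binding domain (10 uM) and a FITC-conjugated PTAP peptide (50 nM) in buffer at pH 7.5 containing 0.15 M NaCl and 0.01% Tween 20; polarization was recorded after 20 min, r.t.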

[4] = qHTS Validation Assay to Find Inhibitors of Chronic Active B-Cell Receptor Signaling (AID 485345; active = well fitted curve in the direction sought with a large enough effect in the main read-out, with a control signal flat, not every such curve was filed as active)
How it was run: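 TMD8 ABC-DLBCL cells stably carrying doxycycline-inducible IkappaBalpha–green luciferase fusion plus unfused red luciferase; compounds 46 uM to 3 nM, 4 h at 37C with doxycycline. Corrected green/red luminescence ratio normalized to 10 uM MG-132 and basal cell wells; curves fitted.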

[5] = biological target: Beta-2 adrenergic receptor (Homo sapiens) (UniProt P07550); assay: qHTS validation assay of beta-arrestin-biased ligands of beta2-adrenergic receptor (AID 485366)
How it was run: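 Agonist activity is measured as luciferase luminescence downstream of beta-arrestin recruitment to recombinant beta2-AR in Tango cells. Exposure lasts 18 hr at 37 degrees C, and curves are categorized by r2, response size and activity.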

[6] = biological target: ATP-dependent 6-phosphofructokinase (Trypanosoma brucei brucei) (UniProt O15648); assay: qHTS Validation Assay to Find Inhibitors of T. brucei phosphofructokinase (AID 485368); also: potency is read from the fitted curve at half-maximal effect
ATP-dependent 6-phosphofructokinase (Trypanosoma brucei brucei), sequence (O15648 whole entry, looked up): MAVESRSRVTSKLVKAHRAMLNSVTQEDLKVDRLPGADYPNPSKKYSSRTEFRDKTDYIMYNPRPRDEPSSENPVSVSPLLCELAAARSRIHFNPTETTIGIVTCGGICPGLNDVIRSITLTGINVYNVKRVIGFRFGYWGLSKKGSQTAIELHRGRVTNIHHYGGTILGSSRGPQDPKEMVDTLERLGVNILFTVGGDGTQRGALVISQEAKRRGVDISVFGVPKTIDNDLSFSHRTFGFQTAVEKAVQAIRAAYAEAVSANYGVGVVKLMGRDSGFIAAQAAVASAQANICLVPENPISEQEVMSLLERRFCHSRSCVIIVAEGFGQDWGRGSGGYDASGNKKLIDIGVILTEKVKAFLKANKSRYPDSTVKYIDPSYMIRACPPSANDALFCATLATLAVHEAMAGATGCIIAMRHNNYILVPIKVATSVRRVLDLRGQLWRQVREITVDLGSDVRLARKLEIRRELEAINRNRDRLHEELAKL
How it was run: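 Inhibition derived from concentration-response curves of luminescence, ranked by r2, response size and curve class; the underlying reaction used 1.25 nM PFK, 0.1 mM ATP and 0.5 mM F6P, 45 min, room temperature.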

[7] = biological target: Thioredoxin reductase 1, cytoplasmic (Rattus norvegicus) (UniProt O89049); assay: qHTS Assay for Substrates of Mammalian Selenoprotein Thioredoxin Reductase 1 (TrxR1) (AID 488772);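 also: series mostly up to about 57 µM; a drop in NADPH fluorescence below the no-compound background marks a TrxR1 substrate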
How it was run: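 In this dual-purpose format, potential substrates are identified from the first fluorescence read after selenite addition, not from the 8-minute delta. Rat enzyme is preincubated with NADPH and then with compound at ~22 deg C.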

[8] = biological target: Chromobox protein homolog 1 (Homo sapiens) (UniProt P83916); assay: qHTS Validation Assay for Inhibitors of HP1-beta Chromodomain Interactions with Methylated Histone Tails (AID 488953); also: nearly all actives have a fitted effect of over 50% in size; also: potency is read from the fitted curve at half-maximal effect
How it was run: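 Disruption of preformed HP1-beta:H3K9me3 peptide complexes (both 50 nM, PBS pH 7.4 with 0.01% Tween-20) is measured by AlphaScreen after 30 min compound exposure at room temperature, using streptavidin donor and nickel chelate acceptor beads at 10 ug/mL final.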

[9] = biological target: Methanococcus maripaludis chaperonin (MmCpn) (UniProt Q6LX38); assay: High-Throughput Screening for Modulators of Cytosolic Chaperonin Activity: MmCpn Primary Screen (AID 488978)
Methanococcus maripaludis chaperonin (MmCpn), sequence (Q6LX38 1-543): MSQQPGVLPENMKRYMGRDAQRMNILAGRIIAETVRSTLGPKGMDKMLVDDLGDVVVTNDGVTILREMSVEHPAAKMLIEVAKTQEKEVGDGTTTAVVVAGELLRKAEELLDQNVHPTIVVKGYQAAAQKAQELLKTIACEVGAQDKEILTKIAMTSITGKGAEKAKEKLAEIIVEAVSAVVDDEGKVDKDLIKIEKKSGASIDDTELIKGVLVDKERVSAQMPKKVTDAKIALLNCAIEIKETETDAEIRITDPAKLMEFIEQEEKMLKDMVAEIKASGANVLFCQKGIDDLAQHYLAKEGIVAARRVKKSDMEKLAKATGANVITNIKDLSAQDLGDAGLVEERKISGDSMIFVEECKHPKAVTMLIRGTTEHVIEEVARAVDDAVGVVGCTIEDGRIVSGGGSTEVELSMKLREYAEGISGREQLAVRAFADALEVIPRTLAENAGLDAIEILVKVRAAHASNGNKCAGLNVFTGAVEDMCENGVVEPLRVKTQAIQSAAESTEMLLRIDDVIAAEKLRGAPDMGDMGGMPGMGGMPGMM
How it was run: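 HTRF readout (320 nm excitation, 590/665 nm emission) of ADP generated by 50 nM MmCpn hydrolysing 30 uM ATP during 10 min at 37C; compound preincubated 5 min RT.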

[10] = biological target: D(1A) dopamine receptor (Homo sapiens) (UniProt P21728); assay: HTS Assay for Allosteric Agonists of the Human D1 Dopamine Receptor: Primary Screen for Agonists (AID 488981); also: potency is read from the fitted curve at half-maximal effect
D(1A) dopamine receptor (Homo sapiens), sequence (P21728 whole entry, looked up): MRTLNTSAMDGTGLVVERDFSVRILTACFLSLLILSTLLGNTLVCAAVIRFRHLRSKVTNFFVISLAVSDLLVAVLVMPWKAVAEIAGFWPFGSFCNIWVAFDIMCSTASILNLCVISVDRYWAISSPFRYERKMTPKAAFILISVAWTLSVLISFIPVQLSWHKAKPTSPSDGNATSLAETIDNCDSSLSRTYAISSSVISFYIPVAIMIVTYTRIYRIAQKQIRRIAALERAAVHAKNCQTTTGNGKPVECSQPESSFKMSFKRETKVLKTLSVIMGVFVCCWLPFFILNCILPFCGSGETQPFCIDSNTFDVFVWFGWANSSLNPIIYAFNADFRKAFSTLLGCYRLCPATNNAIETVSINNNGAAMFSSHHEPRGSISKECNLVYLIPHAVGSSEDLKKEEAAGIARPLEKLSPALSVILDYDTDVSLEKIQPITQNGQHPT
How it was run: (§1)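 Tetracycline-induced HEK293 Trex D1 cells with forced coupling to calcium, loaded with no-wash calcium dye; kinetic fluorescence read 180 s after compound addition for agonism, then a further 180 s after an EC20 dopamine challenge for potentiation.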

[11] = biological target: D(1A) dopamine receptor (Homo sapiens) (UniProt P21728); assay: HTS Assay for Allosteric Agonists of the Human D1 Dopamine Receptor: Primary Screen for Potentiators (AID 488982)
How it was run: as §1

[12] = biological target: D(1A) dopamine receptor (Homo sapiens) (UniProt P21728); assay: HTS Assay for Allosteric Agonists of the Human D1 Dopamine Receptor: Primary Screen for Antagonists (AID 488983);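 also: calcium flux response to an EC80 dopamine challenge measured with no-wash dye; nearly all actives have a fitted effect of over 65% in size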; also: potency is read from the fitted curve at half-maximal effect
How it was run: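 Kinetic fluorescence at 1 cycle/sec tracked intracellular calcium in force-coupled, tetracycline-inducible HEK293 T-REx D1 cells. Loss of response to an EC80 dopamine dose, given 180 s after compound, marked antagonists.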

[13] = Quantitative high throughput screen for delayed death inhibitors of the malarial parasite plastid, 96 hour incubation (AID 488745);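 also: luciferase-expressing P. falciparum in erythrocytes at 2% hematocrit and 0.1% parasitemia; series mostly up to about 29 µM; nearly all actives have a fitted effect of over 70% in size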
How it was run: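 Readout is firefly luciferase luminescence from an integrated reporter in P. falciparum; lower signal marks inhibited growth. Cultures at 2% hematocrit and 0.1% parasitemia were treated with compound across two generations (96 h, 37 C, 5% CO2).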

[14] = Quantitative high throughput screen for delayed death inhibitors of the malarial parasite plastid, 48 hour incubation (AID 488752); also: nearly all actives have a fitted effect of over 65% in size
How it was run: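 First, compound was pinned into RPMI 1640 medium containing 0.5% Albumax. Next, reporter-parasite-infected erythrocytes were added to 2% hematocrit and 0.1% parasitemia. After 48 h at 37 C under 5% CO2, luciferase detection reagent was added and luminescence read.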

[15] = biological target: Thioredoxin reductase 1, cytoplasmic (Rattus norvegicus) (UniProt O89049); assay: qHTS Assay for Inhibitors of Mammalian Selenoprotein Thioredoxin Reductase 1 (TrxR1) (AID 488773); details: Potency: inhibition;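 also: drop in NADPH fluorescence over an 8 min run after selenite addition; series mostly up to about 57 µM; nearly all actives have a fitted effect of over 40% in size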
How it was run: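 Inhibition is scored from the loss of NADPH fluorescence between first and last reads of an 8-min kinetic run. Selenite (400 uM) was the substrate, added after 15 min compound preincubation at room temperature.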

[16] = biological target: Flap endonuclease 1 (Homo sapiens) (UniProt P39748); assay: qHTS Validation Assay for the Inhibitors of Human Flap endonuclease 1 (FEN1) (AID 488816); also: potency is read from the fitted curve at half-maximal effect
Flap endonuclease 1 (Homo sapiens), sequence (P39748 whole entry, looked up): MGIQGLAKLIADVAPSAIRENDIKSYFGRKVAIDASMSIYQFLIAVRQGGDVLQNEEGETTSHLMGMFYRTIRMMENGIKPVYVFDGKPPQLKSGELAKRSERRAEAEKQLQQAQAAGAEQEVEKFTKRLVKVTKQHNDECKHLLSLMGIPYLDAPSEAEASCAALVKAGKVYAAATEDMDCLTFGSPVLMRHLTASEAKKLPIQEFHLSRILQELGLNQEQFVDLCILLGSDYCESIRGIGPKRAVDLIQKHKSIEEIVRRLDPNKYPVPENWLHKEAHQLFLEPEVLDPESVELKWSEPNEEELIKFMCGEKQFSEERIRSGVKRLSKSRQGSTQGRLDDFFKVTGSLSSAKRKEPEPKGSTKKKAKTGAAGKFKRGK
How it was run: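 Enzyme reagent 10 nM; cpds pinned; 15 min RT preinc.; substrate 50 nM final; reads t=0 and 15 min; no-enzyme buffer wells as neg. control; normalized data, 4-parameter Hill fit.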

[17] = biological target: M-phase phosphoprotein 8 (Homo sapiens) (UniProt Q99549); assay: qHTS Validation Assay for Inhibitors for MPP8 Chromodomain Interactions with Methylated Histone Tails (AID 488949); also: nearly all actives have a fitted effect of over 55% in size; also: potency is read from the fitted curve at half-maximal effect
M-phase phosphoprotein 8 (Homo sapiens), sequence (Q99549 whole entry, looked up): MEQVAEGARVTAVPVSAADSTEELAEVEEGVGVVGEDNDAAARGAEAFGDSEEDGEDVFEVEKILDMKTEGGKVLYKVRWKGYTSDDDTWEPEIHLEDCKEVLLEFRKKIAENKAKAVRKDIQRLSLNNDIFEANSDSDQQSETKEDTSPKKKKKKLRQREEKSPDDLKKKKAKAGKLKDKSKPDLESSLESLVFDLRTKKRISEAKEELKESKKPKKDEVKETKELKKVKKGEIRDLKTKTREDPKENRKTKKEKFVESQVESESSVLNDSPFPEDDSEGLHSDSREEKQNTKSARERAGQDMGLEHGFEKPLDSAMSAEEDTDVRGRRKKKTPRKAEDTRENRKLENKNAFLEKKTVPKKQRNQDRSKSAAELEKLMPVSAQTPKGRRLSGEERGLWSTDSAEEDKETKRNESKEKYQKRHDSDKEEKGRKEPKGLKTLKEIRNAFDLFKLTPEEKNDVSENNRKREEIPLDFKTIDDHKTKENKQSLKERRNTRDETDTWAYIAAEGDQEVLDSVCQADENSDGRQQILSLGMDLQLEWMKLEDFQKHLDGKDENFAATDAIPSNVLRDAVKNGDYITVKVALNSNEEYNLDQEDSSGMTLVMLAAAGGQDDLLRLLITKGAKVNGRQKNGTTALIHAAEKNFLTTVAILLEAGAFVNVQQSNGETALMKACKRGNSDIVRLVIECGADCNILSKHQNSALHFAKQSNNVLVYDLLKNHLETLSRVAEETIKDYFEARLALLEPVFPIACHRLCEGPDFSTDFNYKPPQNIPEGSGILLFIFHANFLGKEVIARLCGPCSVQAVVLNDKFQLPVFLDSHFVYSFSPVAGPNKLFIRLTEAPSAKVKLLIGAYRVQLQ
How it was run: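 Chemiluminescent proximity assay: histidine-tag capture via nickel acceptor beads, biotin peptide via streptavidin donor beads. Protein and peptide each at 50 nM, pH 7.4, with 30 min incubations at room temperature for complex formation, compound exposure and bead binding.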

[18] = biological target: Transient receptor potential cation channel subfamily V member 1 (Homo sapiens) (UniProt Q8NER1); assay: HTS Assay for Compounds that Act as Enhancers of the Vanilloid Receptor 1 (AID 488979)
Transient receptor potential cation channel subfamily V member 1 (Homo sapiens), sequence (Q8NER1 whole entry, looked up): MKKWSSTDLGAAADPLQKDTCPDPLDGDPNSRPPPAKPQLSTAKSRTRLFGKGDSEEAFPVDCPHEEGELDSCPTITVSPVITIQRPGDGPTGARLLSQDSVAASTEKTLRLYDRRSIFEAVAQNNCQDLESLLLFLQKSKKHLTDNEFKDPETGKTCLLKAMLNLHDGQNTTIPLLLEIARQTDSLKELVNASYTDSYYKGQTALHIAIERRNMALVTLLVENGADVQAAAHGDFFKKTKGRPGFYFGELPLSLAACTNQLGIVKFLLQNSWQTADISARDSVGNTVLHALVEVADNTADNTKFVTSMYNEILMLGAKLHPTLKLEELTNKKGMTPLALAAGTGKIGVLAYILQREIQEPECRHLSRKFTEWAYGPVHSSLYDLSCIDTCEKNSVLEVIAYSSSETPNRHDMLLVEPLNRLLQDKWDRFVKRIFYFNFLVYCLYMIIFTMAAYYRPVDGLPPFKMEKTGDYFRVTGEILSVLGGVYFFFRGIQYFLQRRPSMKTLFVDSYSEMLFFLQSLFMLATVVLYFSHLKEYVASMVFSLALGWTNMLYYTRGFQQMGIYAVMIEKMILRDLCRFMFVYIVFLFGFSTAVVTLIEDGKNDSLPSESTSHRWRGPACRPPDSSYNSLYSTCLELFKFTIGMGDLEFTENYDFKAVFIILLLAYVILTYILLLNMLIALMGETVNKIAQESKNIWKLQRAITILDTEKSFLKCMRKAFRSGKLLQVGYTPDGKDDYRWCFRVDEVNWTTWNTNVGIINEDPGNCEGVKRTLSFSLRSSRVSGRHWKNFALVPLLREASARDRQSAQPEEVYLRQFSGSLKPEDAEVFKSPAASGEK
How it was run: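 TRPV1 cells loaded with Fluo-8 calcium dye; compound added and Ca2+ signal (ex 480/em 520 nm) followed 3 min, then capsaicin at EC20 added and read 2 more min to detect enhancement.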

[19] = biological target: Thyrotropin receptor (Homo sapiens) (UniProt P16473); assay: qHTS Assay for Antagonists of the Thyroid Stimulating Hormone Receptor (AID 488980); also: series mostly up to about 58 µM
How it was run: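 Inhibition of TSH-stimulated cAMP accumulation was quantified by homogeneous time-resolved FRET in TSHR-transfected HEK293 cells. Agonist: TSH, 4 nM final (EC80).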

Measured: Potency

CCC1C(=O)OCC1Cc1cncn1C (configuration not stated)
not listed: [13] | [14] | [15] | [16] | [17] | [18] | [19]
inactive: all other assays above

CN1CCC[C@H]1c1cccnc1
not listed: [8] | [11] | [19]
inactive: all other assays above

Cc1ccc(C(=O)O[C@H](C(=O)O)[C@@H](OC(=O)c2ccc(C)cc2)C(=O)O)cc1 (tested in a mixture with another compound)
not listed: [12] | [13] | [16] | [19]
inactive: all other assays above

O=C(O)c1cc(=O)c2ccccc2[nH]1
active: [8] 0.0474 µM
not listed: [6] | [14] | [19]
inactive: all other assays above

CN1CC(=O)N/C1=N/C(=O)Nc1cccc(Cl)c1
not listed: [13] | [14] | [18] | [19]
inactive: all other assays above

O=c1[nH]c2cc(Cl)c(Cl)cc2[nH]c1=O
not listed: [6] | [13] | [16] | [19]
inactive: all other assays above

O=Nc1ccc2oc(=O)ccc2c1
inactive: [1] | [2] | [3] | [5] | [14] | [7] | [9] | [18] | [19]
active: [6] 19 µM | [17] 39.8 µM | [8] 39.8 µM

NCCCS(=O)(=O)O
not listed: [6] | [13] | [15]
inactive: all other assays above

CC(C)(C=O)Cc1cc(C(C)(C)C)c(O)c(C(C)(C)C)c1
not listed: [4] | [10] | [11] | [12] | [13] | [19]
inactive: all other assays above

O=C(c1cc(O)c(O)c([N+](=O)[O-])c1)c1ccccc1F
active: [16] 21.2 µM
not listed: [6] | [8] | [12] | [13] | [17] | [19]
inactive: all other assays above

S=C(S)OC1CC2CC1C1CCCC21 (configuration not stated)
active: [8] 39.8 µM
not listed: [4] | [13]
inactive: all other assays above

NC(N)=NC(=O)c1nc(Cl)c(N2CCCCCC2)nc1N
44.7 µM (active) and inactive: [17]
not listed: [6] | [7] | [8] | [12] | [13] | [14] | [18]
inactive: all other assays above

Cc1cc(NC2CCCCC2)nc(-n2nc(C)cc2C)n1
not listed: [6] | [10] | [13] | [14] | [18] | [19]
inactive: all other assays above

CN(C)c1nc2c(Br)c(Br)c(Br)c(Br)c2[nH]1
not listed: [4] | [13] | [15]
inactive: all other assays above

Cn1c(=O)c2[nH]c(-c3ccccc3)nc2n(C)c1=O
not listed: [4] | [10] | [11] | [16]
inactive: all other assays above

CCCCCCCCCCCCCCCC(=O)OC(CC(=O)O)C[N+](C)(C)C (configuration not stated)
active: [10] 10 µM | [12] 5.62 µM
not listed: [4] | [18]
inactive: all other assays above

Nc1nc(Cl)nc2c1ncn2[C@@H]1O[C@H](CO)[C@@H](O)[C@H]1O
not listed: [4] | [13] | [14] | [18] | [19]
inactive: all other assays above
